# In PubChem BioAssay AID1508600 (Functional Genomics Laboratory (NCATS/FGL), 2020):
# Among all 53,000 sequences or so, about 3,700 (7%) were called active. This is one part of a sample in which actives are shown more often than they occur.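 The calls were made as follows: active = gene knockdowns whose robust z-score for IL-1 alpha signal is at least 2 or at most -2, so actives lie on both sides; inactive = the rest.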
# Test: Components of the Cytosolic LPS Sensing Pathway: Gene Identification via Genome-wide siRNA Screen;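 also: robust z of the log signal after scaling to non-targeting control siRNA wells of the plate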
# Details: RAW264.7 macrophages, IL-1a HTRF, actives lie on both sides, screened at 100 nM (by protocol), cells primed 5 h with Pam3CSK4 first
# Outline: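 Three distinct siRNAs per gene were tested singly at 100 nM in RAW264.7 macrophages. Following Pam3CSK4 priming and 24 hour LipidA transfection, IL-1a secretion was read by HTRF.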
row,Sequence,z-score
1,CCACUCCCAUAAGGGCUAUTT against Smo,-0.144 (inactive)
2,GCCUUUAACAGCUCUUAAUTT against Gm4894,0.999 (inactive)
3,CGAAGUCUGAAACACAUGUTT against A730018C14Rik,4.13 (active)
4,GGAAAACCAUGAAGCCAUGTT against Dnase1l3,0.69 (inactive)
5,GGAGAUUAGUUACUUCCAGTT against Slc1a7,3.5 (active)
6,CGAUAAACUGGAUACCACUTT against Sntn,0.437 (inactive)
7,GGGCUUUGCUGUCUAUGCATT against Dmwd,-0.617 (inactive)
8,GGCAAACAUGAAUCUUACCTT against Cyth4,-0.375 (inactive)
9,GGAAUUCCGAAUAUUCCAGTT against Tsen2,1.51 (inactive)
10,GGAAGAAAACGCAACUAUATT against Atp1b3,0.246 (inactive)
11,GCAAUCGAGCUGAAACUAGTT against Hat1,0.721 (inactive)
12,GGCAAUGAGUCUGACCUCUTT against Capg,-1.39 (inactive)
13,GGGAAUCGGACCAACUUACTT against Adssl1,3.64 (active)
14,GGAGGAAAAACAGUGCAGATT against Smchd1,-1.54 (inactive)
15,GGCAGAAAGACAUUUUCUUTT against Ift80,-2.53 (active)
16,GGAAGAAAGUGAGCCUUGUTT against Senp6,-2.14 (active)
17,GGCCAUCGCACUUAAACUUTT against 1700123K08Rik,-0.578 (inactive)
18,GGAGAUACCGGGAAUCCAATT against Rpl19,0.146 (inactive)
19,GGAGGUGGAACUGCUGUAUTT against Fam180a,-0.257 (inactive)
20,GGAACAGCAGUUUUUGUUUTT against Rnf44,0.097 (inactive)
21,GGCCUUAGAGAAAAUCUUUTT against Brd3,0.871 (inactive)
22,GGUAAAAGUGGGUAGGAAATT against Ptprh,0.595 (inactive)

row,Sequence,z-score
1,GCAAUAGGCAAUCUGGGAUTT against Olfr52,0.504 (inactive)
2,CGACAACAAUCUGGCCUAUTT against Ap2s1,2.09 (active)
3,GGACAGCUUGUAAAUUGCCTT against Mup21,-2.05 (active)
4,GGCUUCUAUUGCCAUAAUGTT against Olfr380,0.568 (inactive)
5,GGUUCAGAUCCACAGCCAGTT against Asic2,-2.12 (active)
6,GGCAACUGAAUGUUUCCUATT against Nudt19,-1.41 (inactive)
7,CCAUCCCAUAUGUUCCGGUTT against Ptms,0.94 (inactive)
8,GGAUUGUUUAUCUGUCUUCTT against Cyp3a44,-1.05 (inactive)
9,AUAAGGAUGUCCAUCUUGCTT against Olfr884,-1.17 (inactive)
10,GCAAGUGAGUUAGCAGUCATT against Atp2c1,-2.23 (active)
11,GGUUCCUCUCAAAAUUCAATT against Gprc6a,3.13 (active)
12,GGAAAGAAUUGAAUACUCGTT against Gpr89,-0.279 (inactive)
13,GGUCAUCCUUGCCAAUCUCTT against Olfr686,-2.11 (active)
14,CGGUGUUUGAAAUCGUGCATT against Dgcr6,0.533 (inactive)
15,CCUGGCAUAAGUGGUUUUATT against Zfp82,1.13 (inactive)
16,GCUCUAUAUCCAGGAAACUTT against Krtap6-2,0.0521 (inactive)
17,GGCUCAAUAAUGUUUUCAATT against Smpd3,3.18 (active)
18,GGCAGGAAAACUGCCAAUGTT against Gm6034,1.36 (inactive)
19,GGAGCCUGUCUUUUAUUGATT against Olfr938,0.0765 (inactive)
20,GGUGGUGGCAGAAAUGAAUTT against Dpep2,-0.946 (inactive)
21,GGUUCCACAGUGGCAAAUGTT against Vmn1r202,0.957 (inactive)
22,CGAGGGAAUGCACUACAACTT against Chpf,2.16 (active)

row,Sequence,z-score
1,CCAAGUUGGCAUACUAUUCTT against Pank4,-0.126 (inactive)
2,CCAGAGUUUUAUAACGGAATT against Olfr1229,0.601 (inactive)
3,GGCCUUCUAUACUACAGACTT against Hdac1,-1.23 (inactive)
4,CCACAAGAUUGUUUCAGAATT against Lingo4,0.216 (inactive)
5,CGGCCUACAACUACCCAACTT against Tekt3,1.02 (inactive)
6,GCUUUCCACCACGUACUGATT against Plekha6,-0.0754 (inactive)
7,GGGUCAACUACUCACACUGTT against Crhr2,0.78 (inactive)
8,CCUAGUCUAGCUGACUUGCTT against Eppin,1.41 (inactive)
9,GGUGACCACUUCAUGUCACTT against Tmem138,-1.28 (inactive)
10,CGAAUUAAUCUCACAGGAGTT against Vps53,0.44 (inactive)
11,CCCAUACUGUCACUUUAAGTT against H2bc8,-2.23 (active)
12,GGCAUUAGCUACCUGGACATT against 1700013G24Rik,3.44 (active)
13,GAAGGACACCCUUAUAUUUTT against Olfr1216,0.892 (inactive)
14,GAUCACACUGAAAUCAUCATT against Nudt11,-1.71 (inactive)
15,GGUCAUGAUCAAGACACAUTT against Tmem63c,0.371 (inactive)
16,CCGGGACAUAGAGGAAAUUTT against Cabp1,-0.113 (inactive)
17,GGCCUUGUAUGAAUUAUUUTT against Sqle,2.18 (active)
18,CCUCAUUUAGAUGUCUUGATT against Ran,-0.0987 (inactive)
19,GGGAAACUUGAACUUUGAUTT against Rsph1,-1.54 (inactive)
20,GGGCUCACAUUGUACACACTT against Nckap5,0.525 (inactive)
21,GGAACAGAUCUCUGAUAUATT against Sub1,0.564 (inactive)
22,GCAUGAACUUACCCUAUUATT against Vmn1r197,-1.25 (inactive)

row,Sequence,z-score
1,GCACAACAAGCGAUGUCAUTT against Myo9b,-2.13 (active)
2,CCACGUAUUGUUAGUAGAATT against Ei24,0.251 (inactive)
3,GCCACUAUUGAAGCUUGCCTT against Olfr1209,1.32 (inactive)
4,GGUGAAUGUAGUGUUAAAATT against Cyrib,-0.204 (inactive)
5,GGUCAGAGCUCUGGACAAATT against Hsd3b1,4.24 (active)
6,GGGAUAGUUACCUAAGACATT against Adarb2,0.593 (inactive)
7,GGCCAUAAAACAUAAGCUATT against Tmem17,0.163 (inactive)
8,GGUCCUCUAAAGAAUAAAGTT against Cela3b,0.541 (inactive)
9,GUAGUUAGGAACUCUUGCUTT against Thnsl2,-0.086 (inactive)
10,CGUGAUUUCAUGCUGUGGCTT against Tal2,-2.19 (active)
11,GCCUUAACUAUAGUCCAGATT against Scn7a,-0.928 (inactive)
12,GGCUUGAAUAUUAAAGUGATT against Arhgef19,-0.505 (inactive)
13,GCUAGACUUCUUUGUGCGATT against Abhd8,0.656 (inactive)
14,GCUAUAUAAAGGCUGAGUATT against Emilin3,-0.128 (inactive)
15,CCACUAUGCUUCUUGGAAUTT against Serpini2,-0.73 (inactive)
16,CCUUGCCUUUACUACCAGUTT against Olfr15,-0.187 (inactive)
17,GGAUUUUGAAGACAUCUGUTT against Tubgcp4,0.396 (inactive)
18,GGUCUACUUCUUUUUUACGTT against Sema4d,0.467 (inactive)
19,GGAGAUAAAGUCUUAUCACTT against Misp,-2.05 (active)
20,GGAAUUCCUCUGUAUGAAATT against Pgr,-0.824 (inactive)
21,GGAAAAGAAGUUUAAACGGTT against Svs6,-0.413 (inactive)
22,GGACGUGACUCUCAUCAUCTT against Atp2b3,0.929 (inactive)

row,Sequence,z-score
1,GCGGUAUGGGAAGCUAAAGTT against Rhbdf1,0.617 (inactive)
2,GGAGCCAGUCCAAAUUGCATT against Il13ra1,0.561 (inactive)
3,CCAUAGGUAUCAUUGCAAGTT against Tas2r139,-2.16 (active)
4,GGACCAGCUGGACAAAAGATT against Zbtb18,0.131 (inactive)
5,GGCACAGAAGAAUGAGAGATT against Schip1,0.217 (inactive)
6,GGCUGUGCUACAGUUUCUCTT against Get4,-0.498 (inactive)
7,GGCUCAACGGGAUUACUUUTT against Pgd,-0.578 (inactive)
8,GGUGAACUUCUUUGGUGCATT against Hsd11b2,0.0519 (inactive)
9,UACUAGCAGAUUAACCACCTT against H2bc4,-0.192 (inactive)
10,CGACGAAUGUCCUGAACAUTT against Tmem106a,-0.193 (inactive)
11,CGGGAAGAAGUUCAUAAAUTT against Topbp1,0.36 (inactive)
12,GGGCCUGGAUUACUUACACTT against Srpk1,4.83 (active)
13,CCAUUCUACACUUUUCCACTT against Krtap1-5,-0.909 (inactive)
14,CCUCUUAGCUAGAUCUUACTT against Smu1,-2.41 (active)
15,GCCAGAUCAUUGUAUCAAUTT against Tmx3,1.27 (inactive)
16,GACAAGAACCCGGAUAAUATT against Dnajb2,-0.229 (inactive)
17,GGAGAGAAGAAAAAGAAGGTT against Rrbp1,0.647 (inactive)
18,GGAUGAGAAUAUUGAAAGATT against 4932415M13Rik,-0.225 (inactive)
19,GGCUCAAGGAACAUGAGGCTT against Gtsf2,-0.0452 (inactive)
20,GCCGAGCAGAUGUACAGAATT against Zfp39,2.93 (active)
